Where a name gives a salt, the structure may show the parent alone. ± gives the standard deviation of the averaged measurements. The full ranking holds about 2,600 compounds; the median of “total cell number (DAPI+ nuclei) relative to DMSO vehicle control” is about -1.4, and the lowest 2% start at about -23. What follows is part of a selection rich in the lowest values, with near analogues and random picks from the rest.
Each compound was assayed on jimpy (Plp1 jimpy) mouse iPSC-derived oligodendrocyte progenitor cells (assay: total cell number (DAPI+ nuclei) relative to DMSO vehicle control (SDs above negative control mean); higher = more surviving cells). Settings: 10 µM; 3 days.
Method: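 Primary phenotypic screen of >3,000 bioactive compounds (Selleck L1700 and Sigma LO1280 libraries) at a single dose of 10 µM. Compounds were added to jimpy (Plp1 mutant) mouse iPSC-derived OPCs at the start of thyroid hormone-induced oligodendrocyte differentiation, one well per compound in 384-well plates. After 3 days cells were stained for MBP, Sox10 and DAPI and imaged with an Operetta system. MBP+ oligodendrocyte number and total cell number were expressed as the number of SDs above the mean of the DMSO negative control on the same plate (n=16 control wells per plate). Hits were defined as >=4 SD for oligodendrocytes and >=2 SD for total cells.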

Row | SMILES | total cell number
1 | CCNC(=O)c1noc(-c2cc(C(C)C)c(O)cc2O)c1-c1ccc(CN2CCOCC2)cc1 | -26.3
2 | Cc1cc(C)c(CNC(=O)c2cc(-c3ccc(CN4CCOCC4)cc3)cc3c2cnn3C2CCCC2)c(=O)[nH]1 | 7.3
3 | CCN(c1cc(-c2ccc(CN3CCOCC3)cc2)cc(C(=O)NCc2c(C)cc(C)[nH]c2=O)c1C)C1CCOCC1 | 2.45
4 | CN[C@@H](C)C(=O)N[C@H](C(=O)N1CCC[C@H]1C(=O)Nc1snnc1-c1ccccc1)C1CCCCC1 | -4.08
5 | O=S(=O)(O)Oc1ccc(C(c2ccc(OS(=O)(=O)O)cc2)c2ccccn2)cc1 [Sodium Picosulfate] | 0.486
6 | O=C(O)C(=O)O.[NH-][C@@H]1CCCC[C@H]1[NH-].[Pt+2] [Oxaliplatin] | -23.4
7 | COc1ccc2c(Oc3ccc(NC(=O)c4c(C)n(CC(C)(C)O)n(-c5ccccc5)c4=O)nc3)ccnc2c1 | -3.37
8 | CCOC(=O)CC(=O)N1CCSC1COc1ccccc1OC (stereo not given) [Moguisteine] | -1.39
9 | NC1(c2ccc(-c3nc4ccn5c(=O)[nH]nc5c4cc3-c3ccccc3)cc2)CCC1 | -25.6
10 | CC1=C(C(=O)O)N2C(=O)[C@@H](NC(=O)[C@H](N)C3=CCC=CC3)[C@H]2SC1 [Cephradine] | -1.61
11 | CN(C)CCC(c1ccc(Cl)cc1)c1ccccn1 (racemic) [(±)-Chlorpheniramine maleate] | -2.22
12 | COc1cc(C(C)=O)ccc1OCCCN1CCC(c2noc3cc(F)ccc23)CC1 [Iloperidone] | -2.6
13 | CCOc1cc(C(=O)Nc2ccc(Cl)c(-c3nc4ccccc4[nH]3)c2)cc(OCC)c1OCC | -2.15
14 | CCOc1cc2ncc(C#N)c(Nc3ccc(OCc4ccccn4)c(Cl)c3)c2cc1NC(=O)/C=C/CN(C)C [Neratinib (HKI-272)] | -12.8
15 | C=CC(=O)Nc1cc2c(Nc3ccc(F)c(Cl)c3)ncnc2cc1OCCCN1CCOCC1 [Canertinib (CI-1033)] | -24.4
16 | COc1cc2c(Oc3ccc(NC(=O)C4(C(=O)Nc5ccc(F)cc5)CC4)cc3F)ccnc2cc1OCCCN1CCOCC1 | -27
17 | CCOc1cc2ncc(C#N)c(Nc3ccc(F)c(Cl)c3)c2cc1NC(=O)/C=C/CN(C)C [Pelitinib (EKB-569)] | -27.4
18 | C=CC(=O)Nc1ccc2ncnc(Nc3ccc(OCc4cccc(F)c4)c(Cl)c3)c2c1 | -12.9
19 | CN(C)C/C=C/C(=O)Nc1cc2c(Nc3ccc(F)c(Cl)c3)ncnc2cc1O[C@H]1CCOC1 [Afatinib (BIBW2992)] | -25.6
20 | COc1cc2ncnc(Nc3ccc(Cl)cc3F)c2cc1OC | -8.14
21 | COc1cc2ncnc(Nc3ccc(F)c(Cl)c3)c2cc1OCCCN1CCOCC1 [Gefitinib (ZD1839)] | -20.6
22 | COc1cc2ncnc(Nc3ccc(F)c(Cl)c3)c2cc1NC(=O)/C=C/CN1CCCCC1 | -11.6
23 | COc1cc2nccc(Oc3ccc(NC(=O)C4(C(=O)Nc5ccc(F)cc5)CC4)cc3)c2cc1OC | -20
24 | Cc1c(C(=O)N2CCOc3ccc(-c4ccc(N)nc4)cc3C2)ccc(S(C)(=O)=O)c1F | -3.21
25 | NOCC(=O)O [O-(Carboxymethyl)hydroxylamine hemihydrochloride] | 1.52
26 | N#Cc1c(O)c2c(-c3ccc(-c4ccccc4O)cc3)csc2[nH]c1=O | 0.298
27 | c1coc(CNc2ncnc3[nH]cnc23)c1 [Kinetin] | 0.658

Row | SMILES | total cell number
28 | COc1cc(/C=C(\C#N)C(=O)Nc2nnc(C(F)(F)F)s2)ccc1OCc1ccc(C(F)(F)F)cc1C(F)(F)F | -0.657
29 | Cc1cc(/C=C/C#N)cc(C)c1Nc1ccnc(Nc2ccc(C#N)cc2)n1 [Rilpivirine] | -9.09
30 | Oc1ccc(/C=C/c2cc(O)cc(O)c2)cc1 [Resveratrol] | -2.54 ± 1
31 | CCN(c1nc(N)c(C(=O)NC(=N)N)nc1Cl)C(C)C [5-(N-Ethyl-N-isopropyl)amiloride] | -4.19
32 | O=c1cc[nH]c(=S)[nH]1 [2-Thiouracil] | -0.0444
33 | CS(=O)(=O)c1ccc(C(=O)Nc2ccc(Cl)c(-c3ccccn3)c2)c(Cl)c1 [Vismodegib (GDC-0449)] | -1.63
34 | CNC(=O)Nc1ccc(-c2nc(N3CC4CCC(C3)O4)c3cnn(C4CCC5(CC4)OCCO5)c3n2)cc1 | -8.93
35 | COc1ccccc1N1CCN(CCCNc2c(C)c(=O)n(C)c(=O)n2C)CC1 [Urapidil, 5-Methyl-] | -1.49
36 | CCCCCCCCCCCCCCCCCCOP(=O)([O-])OC1CC[N+](C)(C)CC1 [Perifosine] | -0.796
37 | CN(C)CC(c1ccc(O)cc1)C1(O)CCCCC1 (stereo not given) [Desvenlafaxine] | -0.735
38 | CN(C)CC(c1ccc(O)cc1)C1(O)CCCCC1 (stereo not given) [Desvenlafaxine Succinate] | -3.69
39 | Oc1ccccc1O [Pyrocatechol] | -10.2
40 | Nc1cc(=O)[nH]c(N)n1 [2,4-Diamino-6-pyrimidinone] | -1.65
41 | CC(C)(O)CC[C@@H](O)[C@](C)(O)[C@H]1CC[C@@]2(O)C3=CC(=O)[C@@H]4C[C@@H](O)[C@@H](O)C[C@]4(C)[C@H]3CC[C@]12C [20-Hydroxyecdysone] | -0.544
42 | CC(S)C(=O)NCC(=O)O (stereo not given) [Tiopronin] | -2.65
43 | C=C(C)[C@@H]1CC=C(C(=O)O)CC1 [(-)-Perillic acid] | -1.68
44 | CN(C)c1ccc(-c2nc3ncc(Cl)c(N4CCN(CC(=O)Nc5nccs5)CC4)c3[nH]2)cc1 | 1.85
45 | O=C1CCC(N2C(=O)c3ccccc3C2=O)C(=O)N1 (racemic) [(±)-Thalidomide] | -2.18
46 | O=C1CCC[C@@H]2[C@H]3CCC[N+]4([O-])CCC[C@@H](CN12)[C@@H]34 (stereo not given in full) [Oxymatrine] | -0.222
47 | C#Cc1cccc(Nc2ncnc3cc(OC)c(OCCCCCCC(=O)NO)cc23)c1 | -18.7
48 | COc1cc2c(Nc3ccc(NC(=O)c4ccccc4)cc3)ncnc2cc1OCCCN1CCOCC1 | -26.6
49 | COc1cc2c(N3CCN(C(=O)Nc4ccc(OC(C)C)cc4)CC3)ncnc2cc1OCCCN1CCCCC1 [Tandutinib (MLN518)] | -10.3
50 | CCOC(=O)[C@@H](N)Cc1ccc(O)c(O)c1 [L-Dopa ethyl ester] | -2.07
51 | C=CCNC1=C2C[C@@H](C)C[C@H](OC)[C@H](O)[C@@H](C)/C=C(\C)[C@H](OC(N)=O)[C@@H](OC)/C=C\C=C(/C)C(=O)NC(=CC1=O)C2=O [17-AAG (Tanespimycin)] | -25
52 | COC1=C2C[C@@H](C)C[C@H](OC)[C@H](O)[C@@H](C)/C=C(\C)[C@H](OC(N)=O)[C@@H](OC)/C=C\C=C(/C)C(=O)NC(=CC1=O)C2=O [Geldanamycin] | -12.3
53 | CO[C@H]1/C=C\C=C(/C)C(=O)NC2=CC(=O)C(NCCN(C)C)=C(C[C@@H](C)C[C@H](OC)[C@H](O)[C@@H](C)/C=C(\C)[C@@H]1OC(N)=O)C2=O [17-DMAG (Alvespimycin) HCl] | -26.5
54 | CN(NC(=O)CC(=O)NN(C)C(=S)c1ccccc1)C(=S)c1ccccc1 [Elesclomol (STA-4783)] | -1.04

Row | SMILES | total cell number
55 | CCC(C)(Oc1ccc(C2(c3ccc(OC(C)(CC)C(=O)O)cc3)CCCCC2)cc1)C(=O)O (stereo not given) [Clinofibrate] | 1.25
56 | N[C@H]1C[C@@H]1c1ccc(-c2cccc(O)c2)cc1 | -3.31
57 | Cc1ccc(C(=O)Cn2c3c(sc2=N)CCCC3)cc1 [Pifithrin-? (PFT?)] | 1.69
58 | OC[C@H]1O[C@@H](n2cnc3c(N[C@H]4CCC[C@@H]4O)ncnc32)[C@H](O)[C@@H]1O | 0.458
59 | CC(Cc1ccc(O)c(O)c1)(NN)C(=O)O (stereo not drawn) [S-(-)-Carbidopa] | -1.61
60 | Cc1cc(Cn2cnc3c2C[C@@H](C(=O)O)N(C(=O)C(c2ccccc2)c2ccccc2)C3)ccc1N | -6.04
61 | O=C(Nc1ccccc1-c1cn2c(CN3CCNCC3)csc2n1)c1cnc2ccccc2n1 | -27.8
62 | C=C1C[C@@]23CC[C@H]4[C@@](C)(CCC[C@@]4(C)C(=O)O)[C@@H]2CC[C@]1(O)C3 [Steviol] | -0.619
63 | CC(C)c1cc(-c2n[nH]c(=O)n2-c2ccc3c(ccn3C)c2)c(O)cc1O [Ganetespib (STA-9090)] | -25.4
64 | Cc1cc(NC(=O)Nc2ccc3c(ccn3C)c2)sn1 | -1.4
65 | CN(C[C@@H]1COCCO1)S(=O)(=O)Nc1ccc2ccc3ncc(-c4cnn(C)c4)cc3c(=O)c2c1 | -9.05
66 | Cc1ccc(C(=O)N(CCCN)[C@@H](c2oc3cc(Cl)ccc3c(=O)c2Cc2ccccc2)C(C)C)cc1 | -15.1
67 | Cc1ccc(C(=O)N(CCCN)[C@@H](c2nc3cc(Cl)ccc3c(=O)n2Cc2ccccc2)C(C)C)cc1 | -27.5
68 | CNC(=O)CN(CCN(CCN(CC(=O)[O-])CC(=O)NC)CC(=O)[O-])CC(=O)[O-].[Gd+3] [Gadodiamide] | -14.9
69 | C=CCNC(N)=S [Allylthiourea] | 6.27
70 | CCc1ccc(OCc2ccccc2C(=O)Nc2ccc3nc(C)cc(N)c3c2)cc1 | -12.5
71 | COc1cc(OC)c(NC(=O)Nc2cc(C)on2)cc1Cl | -0.876
72 | COc1cc2nccc(Oc3ccc(NC(=O)Nc4cc(C)on4)c(Cl)c3)c2cc1OC [Tivozanib (AV-951)] | -23.5
73 | COc1cc2nccc(Oc3ccc(NC(=O)NC4CC4)c(Cl)c3)c2cc1C(N)=O [Lenvatinib (E7080)] | -9.34
74 | Nc1nccc2c1ncn2C1C=C(CO)C(O)C1O (stereo not given) [3-Deazaneplanocin A (DZNeP)] | -9.16
75 | CN(C)C[C@H](O)Cn1c2ccc(Br)cc2c2cc(Br)ccc21 (racemic) [Wiskostatin] | -4.17
76 | Nc1n[n+]([O-])c2ccccc2[n+]1[O-] [Tirapazamine] | -6.5
77 | COc1ccc2[nH]c([S+]([O-])Cc3ncc(C)c(OC)c3C)nc2c1 (stereo not given) [Omeprazole] | 5.38
78 | COc1c(C)cnc(Cn2cnc3c(Cl)nc(N)nc32)c1C | -26.3
79 | COc1ccc2[nH]c([S@@+]([O-])Cc3ncc(C)c(OC)c3C)nc2c1 [Esomeprazole magnesium dihydrate] | -0.604
80 | COc1ccc2[nH]c([S@@+]([O-])Cc3ncc(C)c(OC)c3C)nc2c1 [Esomeprazole Sodium] | 1.8
